Sampled rows, rich in hits. Any-hit rate of the full collection: about 3%.
PLK1 PBD inh = qHTS for Inhibitors of PLK1-PDB (polo-like kinase 1 - polo-box domain): Primary Screen; Serine/threonine-protein kinase PLK1 (Homo sapiens), P53350; Plk1 PBD binding of FITC phosphopeptide, fluorescence polarization; Potency, µM, for the others: max response, negative = inhibition, actives largely listed as inhibitors; 360,000 compounds, 2.8% hits; further: series mostly up to about 57 µM; on the % scale 0 is the no-effect control and ±100 the full control effect; nearly all actives have a fitted effect of over 65% in size
KAT2A inh = qHTS Assay for Inhibitors of GCN5L2; Histone acetyltransferase KAT2A (Homo sapiens), Q92830; GCN5L2 HAT assay, ThioGlo1 CoA-SH fluorescence; Potency, µM (series often up to 58.9 µM), for inactives: at the highest dose activity change, negative = inhibition, most hits filed as inhibitors; 390,000 compounds, 0.21% hits; further: on the % scale 0 is the no-effect control and ±100 the full control effect
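Fluorescence readout, Ex340nm/Em540nm: ThioGlo1 (50uM final) reacts with free CoA thiol released as 20nM GCN5L2 acetylates H3(1-25) peptide (75uM) using acetyl-CoA (70uM). Compound and enzyme sat 15 min beforehand; 20 min room-temperature reaction.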
VDR inh = Inhibitors of the vitamin D receptor (VDR): qHTS; 400,000 compounds, 0.93% hits; VDR-SRC2-3 peptide fluorescence polarization, 2 h; Vitamin D3 receptor (Homo sapiens), P11473; Potency, µM, inactives show max response, negative = inhibition, usual class: inhibitors; further: on the % scale 0 is the no-effect control and ±100 the full control effect
Target sequence (P11473 whole entry, looked up): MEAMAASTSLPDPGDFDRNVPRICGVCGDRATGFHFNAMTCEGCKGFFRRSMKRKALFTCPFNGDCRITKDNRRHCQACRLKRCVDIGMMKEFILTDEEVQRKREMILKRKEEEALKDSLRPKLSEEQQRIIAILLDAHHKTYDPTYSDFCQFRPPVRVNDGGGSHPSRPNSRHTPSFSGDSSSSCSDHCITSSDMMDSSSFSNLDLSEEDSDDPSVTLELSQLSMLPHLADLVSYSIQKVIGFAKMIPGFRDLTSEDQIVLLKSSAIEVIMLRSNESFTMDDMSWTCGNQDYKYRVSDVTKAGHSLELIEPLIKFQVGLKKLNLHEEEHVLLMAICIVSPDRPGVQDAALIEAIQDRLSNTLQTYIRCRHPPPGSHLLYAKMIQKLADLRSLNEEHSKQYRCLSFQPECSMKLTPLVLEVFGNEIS
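The screen uses fluorescence polarization to detect compounds that interfere with recruitment of the SRC2-3 coactivator peptide to VDR; plates are read after 2 h at room temperature.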
PTAP TSG101 blk = qHTS Assay for Iinhibitors of HIV-1 Budding by Blocking the Interaction of PTAP/TSG101; Fluorescence polarization, FITC-PTAP peptide / Tsg101 binding; 340,000 tested, under 10 active; Potency, µM (series often up to 115 µM), inactives show at the top dose activity change, negative = inhibition, hits mostly inhibitors; Tumor susceptibility gene 101 protein (Homo sapiens), Q99816; active means well fitted inhibition curve with a large enough effect in the main read-out, with a control signal flat, not every such curve was filed as active; inconclusive means small, poorly fitted or top-dose-only effect, or effect the other way, or a change in a side signal; inactive means no such curve, though single readings can be large or run the other way; further: % of control where 0% means no effect
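Compounds were pin-transferred onto Tsg101 binding domain (10 uM final) in HEPES pH 7.5 buffer, then FITC-PTAP peptide was added at 50 nM final. After 20 min at RT, polarization reported peptide displacement across a qHTS concentration series.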
USP1-UAF1 inh = Inhibitors of USP1/UAF1: Primary Screen; Ubiquitin carboxyl-terminal hydrolase 1 (Homo sapiens), O94782; recombinant USP1/UAF1, Ub-Rhodamine cleavage fluorescence; Potency, µM (highest dose often 57.1 µM), without a hit: at the highest dose activity change, negative = inhibition, usual class: inhibitors; 390,000 compounds, 0.23% hits; further: on the % scale 0 is the no-effect control and ±100 the full control effect; nearly all actives have a fitted effect of over 60% in size
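USP1/UAF1 complex (1 nM) preincubated 15 min at room temperature with compound, then Ub-Rho substrate (150 nM final) added. Kinetic fluorescence at 480/540 nm over 6 reads at 60 s intervals; 50 mM HEPES pH 7.8, 0.5 mM EDTA, 0.1 mg/ml BSA, 1 mM TCEP, 0.01% Tween-20.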
An asterisk follows results filed as active; ? = inconclusive; / = no result given. Unless noted, the call rests on the fitted dose curve; in most records, active means well fitted curve in the direction sought with a large enough effect; inconclusive means small, poorly fitted or top-dose-only effect, or another doubt; inactive means no such curve, though single readings can be large; an effect the other way counts as inactive or inconclusive. Potency means the concentration at half of the fitted maximal effect.

SMILES	PLK1 PBD inh	KAT2A inh	VDR inh	PTAP TSG101 blk	USP1-UAF1 inh
CC(=O)N1CCN(c2ccc(NC(=O)c3ccccc3Cl)cc2)CC1	21.2µM*	-17.4%	-12.6%	-3.1%	-20.0%
Oc1ccc2ccccc2c1CN1CCOCC1	26.7µM*	-10.2%	?	-7.9%	-3.9%
CCOC(=O)c1c(SCCN2CCCC2)n(-c2ccccc2)c(=S)n(-c2ccccc2)c1=O	-26.9%	/	70.8µM*	-3.9%	-1.6%
CCOc1ccccc1NC(=O)CSc1cn(CC(=O)N2CCCCCC2)c2ccccc12	/	-13.9%	-2.8%	/	-17.9%
CCN1CCN(CC(O)COCCOc2ccc(Br)cc2)CC1 (stereo unspecified)	4.4%	-0.2%	-23.5%	0.8%	-11.8%
Oc1c(C(c2ccccc2F)N2CCCCC2)sc2nc(-c3ccco3)nn12 (stereo unspecified)	/	2.7%	4.5%	/	11.8%
O=C(NCc1ccccc1Cl)[C@H]1CCCN1C(=O)[C@H]1CCCN1C(=O)c1ccc(Cl)cc1	0.2%	/	/	/	/
COc1ccc(Cl)cc1N1C(=O)CN(Cc2cc(OC)c(OC)c(OC)c2)C1=S	7.52µM*	-2.5%	?	1.0%	-11.2%
Cc1cc(C)c2nc(-c3ccccn3)cc(C(=O)NCCc3ccc(S(N)(=O)=O)cc3)c2c1	29.9µM*	-9.4%	16.5%	-1.6%	-20.7%
CC1(C(=O)NCc2ccc(Cl)cc2)CCN1C(=O)c1cccc(F)c1 (stereo unspecified)	-5.2%	/	/	/	/
CC(O)(c1cccnc1)c1nc(/C=C/c2ccccc2)cs1 (stereo unspecified)	-19.9%	/	/	/	/
CCOc1ccc(C2N(c3cc(C)on3)C(=O)C3CCCN32)cc1OC (stereo unspecified)	26.7µM*	0.6%	-26.6%	-8.0%	-19.8%
CCOCCCn1c(SCC(=O)Nc2ccc(C)cc2)nc2ccccc2c1=O	/	-9.3%	8.8%	/	-23.6%
Cc1ccn2cc(-c3cccc(NC(=O)c4ccccc4)c3)nc2c1	7.0%	-13.8%	-6.2%	0.4%	-21.3%
CNS(=O)(=O)c1cc(-c2nn3c(C)nnc3c3ccccc23)ccc1C	/	-8.8%	6.1%	/	-9.1%
O=C(Nc1ccc(Cc2ccncc2)cc1)C1CCC(N2C(=O)C3C4C=CC(C5CC45)C3C2=O)CC1 (stereo unspecified)	-4.7%	-6.1%	4.1%	-5.6%	-8.3%
O=C(CSc1nc2ccccc2n1CC(=O)N1CCCCC1)N1CCCCC1	0.4%	-3.3%	-0.1%	0.6%	-12.8%
COc1ccccc1NS(=O)(=O)c1cc(NC(=O)c2ccc(NC(C)=O)cc2)ccc1N1CCOCC1	26.7µM*	/	?	-0.2%	-17.0%
CC1O[C@@H](O[C@H](C)CC[C@@H](C)O[C@H]2OC(C)[C@@H](O)C[C@H]2O)C(O)C[C@H]1O (stereo partly specified)	2.3%	-5.4%	2.7%	/	-26.1%
COc1ccc(NC(=S)NNc2ccc([N+](=O)[O-])cc2S(=O)(=O)Nc2ccc(C)cc2C)cc1	26.7µM*	?	44.7µM*	-2.4%	-22.9%
[O-][n+]1ccccc1SSc1cccc[n+]1[O-]	/	14.1µM*	5.62µM*	/	/
CCCC1NC(C(=O)O)Cc2c1[nH]c1ccccc21 (stereo unspecified)	18.9µM*	-1.4%	?	-5.0%	-22.7%
CC(=O)C1=C(c2cccc([N+](=O)[O-])c2)N(C(C)=O)n2c(C)nnc2S1	-27.0%	-2.2%	?	-5.1%	14.1µM*
O=C(NCCc1ccc(Cl)cc1)Nc1ccc(F)cc1	23.8µM*	10.5%	-11.8%	1.8%	-0.8%
Cc1ccsc1C1NC(=O)c2ccccc2N1 (stereo unspecified)	-11.4%	-2.9%	-7.7%	-2.0%	-12.1%
COc1ccc(Cl)cc1/C=C1/C(=O)ON=C1C	?	27.8%	?	-4.3%	-14.2%
COCCN(CC(=O)NCC1CCCO1)C(=O)CCC(=O)Nc1ccccn1 (stereo unspecified)	4.74µM*	-6.9%	35.5µM*	1.6%	-10.8%
